Compound activity deposited in PubChem BioAssay by Broad Institute.
Tg IFNy HTS: T. gondii growth inhibition with IFN-gamma, primary screen, cell-based; Toxoplasma gondii growth in IFN-gamma-treated host cells; hits give low values; activity change, negative = inhibition, % (test concentration not listed); hit rate 3.8% among 69,000; AID 1259416, 2018; in the data active = activity change below about -70%, passing the limit was not always enough;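 note: host cells are HeLa cells infected with Toxoplasma gondii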
Numbers without * were called inactive; i = inactive; ! = not active in a repeat. The entries come from a sample that favours hits as a whole.

SMILES | Tg IFNy HTS
COc1ccc(CN2CC[C@@H]3[C@@H]2CCN3C(=O)c2cscn2)cc1 | -20
Nc1ccn([C@@H]2O[C@H](CO)[C@@H](O)[C@H]2O)c(=O)n1 | 11
CCN(CC)c1ccc(NC(=O)C2CCCCC2)c(N(CC)CC)n1 | -13
Cn1cc(N2CCC3(CCN(C(=O)c4cccn4C)C3)C2=O)cn1 (configuration not stated) | -1
CCNC(=O)c1nc(Nc2ccccc2)c2ccccc2n1 | -27
Cn1cc(N2CC3(CCN(CCO)C3)CC2=O)cn1 (configuration not stated) | -87*
C[C@@H](NC(=O)C[C@@H]1CC[C@@H]2[C@@H](COc3ccc(NS(=O)(=O)c4ccc(Cl)cc4)cc3C(=O)N2C)O1)c1ccccc1 | -20
COCC1CN(C(=O)CCc2cccc(OC)c2)Cc2c1cnn2C (configuration not stated) | 1
CN=C1Sc2nc3c(cc2CN1C1CCCCC1)c(C(C)(C)C)nn3-c1ccccc1 | -85*
CCOc1ncccc1-c1ccc(C)nc1N | -90*
C[C@@H]1CN([C@@H](C)CO)C(=O)c2cc(N(C)C)ccc2O[C@@H](C)CCCCO[C@@H]1CN(C)C(=O)NC1CCCCC1 | 165
C/C=C/c1ccc([C@H]2[C@H](CO)N3C(=O)CN(C(=O)Nc4ccc(F)cc4)C[C@@H]23)cc1 | 1
Cc1ccc(CNC(=O)CN2C(=O)CCc3cc(S(=O)(=O)N4CCOCC4)ccc32)cc1 | -4
Cc1cccc(NC(=O)N2CCC[C@@]3(C(=O)NCC4CC4)CN(c4ncccn4)C[C@H]3C2)c1 | 8
Nc1nc(C(F)(F)F)nn1CC(=O)O | 20
Cc1c(C)n(C(=O)CSc2nnc(-c3ccccc3)o2)c2ccccc12 | 6
Cc1ccc(S(=O)(=O)Nc2ccc3c(c2)C(=O)N([C@@H](C)CO)C[C@H](C)[C@@H](CN(C)S(=O)(=O)c2cccs2)OCCCC[C@@H](C)O3)cc1 | -90*
Cc1ccc2[nH]c3c(c2c1)CCNC3=O | -93*
COC(=O)c1[nH]ncc1CN1CCN(Cc2cc(C)cc(C)c2)C(=O)C1 | 1
CCc1cccc(NC(=O)CN2C(=O)CCc3cc(S(=O)(=O)N4CCCCC4C)ccc32)c1 (configuration not stated) | -77*
CCc1cccc(NC(=O)c2cncc(NS(=O)(=O)c3ccc(Br)cc3)c2)c1 | -35
Cc1nc(-c2cccc(F)c2)sc1CCNC(=O)c1ccc(Cl)cc1 | -4
CCN(CC)C(=O)c1cc(=O)n(CC(=O)NC2CCCC2)c2ccccc12 | 8
COc1c(C)c2c(c(O)c1C/C=C(\C)CCC(=O)OCCN1CCOCC1)C(=O)OC2 | -76*
COC(=O)c1ccc(-c2noc(CN3CCc4[nH]ncc4C3)n2)cc1 | 1
SMILES | Tg IFNy HTS
Fc1cccc2c(OC3CCN(Cc4ccccc4)CC3)cc(C(F)(F)F)nc12 | -94*
COc1ccc(-c2nc(C)c(CCNC(=O)c3ccccc3Br)s2)cc1 | i
O=C(c1ccc(/C=C/c2n[nH]c3ccccc23)cc1)N1CCNCC1 | -67
Cc1cccc(C(=O)NCCc2csc(-c3ccc(F)cc3)n2)c1 | -58
O=C1CC2(CCOCC2)Oc2ccc(Cl)cc21 | 100
CCC(C)NCCOc1ccc(C(C)(C)c2ccccc2)cc1 (configuration not stated) | -7
CCOC(=O)[C@@]12CCCN(C(=O)c3ccccn3)C[C@@H]1CN(C(C)=O)C2 | 9
CCOC(=O)Cn1ccc2ccnc(-c3cccc(OC)c3)c21 | -2
COc1ccc(-n2c(=O)c(C(=O)Nc3ccc(F)c(Cl)c3)c(O)c3cccnc32)cc1 | 139
Cc1ccc2c(c1C)-n1cccc1C1(CCN(C(=O)c3ccccc3C(F)(F)F)CC1)N2 | 38
CC1CCCCN1C1CN(c2nc(-c3cccnc3)nc3c2cnn3C)C1 (configuration not stated) | -13
COc1ccc(-c2nc3c(s2)CN(C(=O)Nc2ccc(C)cc2C)CC3)cc1 | 53
CO[C@@H]1CCN(C(=O)c2ccnn2C)C[C@@H]1Cc1ccccc1 | 303
Cc1cccc(C)c1NC(=O)C(=O)NCCc1csc(-c2ccc(F)cc2)n1 | -78*
COc1ccc(-c2nnc(-c3nc(Nc4cccc(OC)c4)c4ccccc4n3)o2)cc1 | 101
C[C@H](CO)N1C[C@H](C)[C@H](CN(C)C(=O)Nc2cccc(F)c2)Oc2cc(C#CC3(O)CCCC3)ccc2S1(=O)=O | -7
CCc1cc(CNC(=O)CC23CC4CC(C2)CC(n2cncn2)(C4)C3)on1 | -2
O=C(COCc1ccccc1)NCc1cnn2ccccc12 | -30
C=CCOc1cc(OCc2ccccc2)c(C(C)=O)c(OCc2ccccc2)c1C(C)=O | -37
CCN1C(=O)C2(CCOCC2)c2cc(NC(=O)c3ccc[nH]3)ccc21 | 45
CCn1ccnc1Cn1cnc(-c2ccccc2)c1-c1c(C)n[nH]c1C | -7
Cc1cc(N2CC(c3ccnc(N(C)C)n3)C2)ncn1 | 0
CCOC(=O)c1nc(N2CCN(C3CCCCC3)CC2)c2ccccc2n1 | 4
CC(=O)c1ccc(-c2cccs2)s1 | -31
CCCC(C(=O)NC1CCN(S(C)(=O)=O)CC1)n1cccc1 (configuration not stated) | -2
SMILES | Tg IFNy HTS
O=c1[nH]c(=O)n([C@H]2C[C@H](O)[C@@H](CO)O2)cc1Br | -45
Cc1ccc(C2c3[nH]c4ccccc4c3CCN2C(=O)c2ccccc2F)cc1 (configuration not stated) | -130*
COc1ccc(N2CCN(Cc3ccc4nsnc4c3)C(C)C2)cc1 (configuration not stated) | 6
Fc1ccc(CSc2nnnn2-c2ccc3c(c2)OCO3)c(Cl)c1 | -72*
Cc1oc(-c2ccc3ccccc3c2)nc1CN1CCN(S(N)(=O)=O)CC1 | 36
CC1CN(c2ncc(C(=O)OCc3ccccc3)c(C(F)(F)F)n2)CC(C)O1 (configuration not stated) | -116*
CS(=O)(=O)c1ccc(-c2nc(-c3ccc(F)cc3)c(-c3ccncc3)[nH]2)cc1 | 11
O=C(NC(Cc1ccccc1)C(O)c1nccs1)C1CC=CCC1 (configuration not stated) | 1
Cc1ccc(NC(=O)Cn2c(=O)ccc3cc(S(=O)(=O)N4CCC(C)CC4)ccc32)cc1Cl | -93*
Cc1cccc(S(=O)(=O)N[C@@H]2CC[C@@H](CCNC(=O)Nc3cc(F)ccc3F)O[C@H]2CO)c1 | -16
O=C(Nc1cc(F)ccc1F)c1cncc(NS(=O)(=O)c2ccc(Br)cc2)c1 | 23
COCCN1C(=O)CCc2cc(NC(=O)c3cc(F)cc(F)c3)ccc21 | 3
O=C(NCCSCc1ccco1)c1ccc(Cl)cc1Cl | 10
C/C=C/c1ccc(C2[C@H]3CNC[C@@H]2N3C(=O)NC2CCCCC2)cc1 (some centres not stated) | -76*!
CCCCCN=c1ccn(Cc2ccccc2)c2ccccc12 | 0
Cc1oc(-c2ccc(C(=O)NCc3cccs3)cc2)nc1CN1CCN(c2ccccc2)CC1 | -57
Cc1ccccc1CNC(=O)N1CC[C@H]2CN(CC(C)C)S(=O)(=O)[C@@H]2CC1 | -28
